Here are results for 115 molecules from PubChem BioAssay AID488890 (Southern Research Specialized Biocontainment Screening …, 2010).

SMILES strings stand for the structures. The campaign covered roughly 320,000 compounds. About 1,300 (0.41%) were called active. Inconclusive results (about 3%) are left out. No rule for the calls is given here. Not all results are given here. Measured potencies and affinities stand elsewhere.

The test in a line: growth inhibition of non-replicating M. tuberculosis (AID 488890).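 Also: plate controls were DMSO cells for no effect and high antibiotic wells for full effect.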 To be noted: Mycobacterium tuberculosis non-replicating, at 25 µM, stronger effect = higher value.
Regarding `Cc1nnc(C)n1N`, the inhibition is -10.3%.

`COc1ccc(NC(=O)CN2CCN(C(=O)C3CCCO3)CC2)c(OC)c1` (stereo not given): the inhibition is -13.5%. Then `O=C(NC1CCOc2ccccc21)c1ccccn1` (stereo not given), with 75.5%; and `O=C(NC1CCCc2ccccc21)c1ccc(Cl)nc1` (stereo not given), with 72.1%; and `O=C(O)c1cc(N/N=C/c2c(O)ccc3ccccc23)ccc1Cl`, with 0.25%.

With `COc1ccc2ccccc2c1/C=N/Nc1ccc(Cl)c(C(=O)O)c1`, the inhibition was -12.5%. Then `CC(C)(C)OCC1CO1` (stereo not given), with -2.36%.

As for `Cc1ccccc1SCC(=O)Nc1ccc(N2CCOCC2)cc1`, the inhibition is 0.16%. On to `COc1ccccc1Nc1nn2c(=O)c3ccc(C(=O)N4CCC(C)CC4)cc3nc2s1`, for which the inhibition turned out to be 33.4%. As to `COc1nc(OC)nc(Oc2ccc(Cl)cc2[N+](=O)[O-])n1`, the inhibition was determined as 2.78%. The figure for `COc1ccc(OCCNc2cc(Cl)ccc2[N+](=O)[O-])cc1` is -1.86%; for `CCc1ccccc1OCCCN1CCCC1` it is 4.44%. The figure for `Cc1cc(-n2cnnn2)ccc1C(C)C` is 9.21%; for `Nc1cccn2c(-c3ccc(Cl)c(Cl)c3)cnc12` it is 54.7%. The figure for `Cn1c(-c2ccc(Cl)cc2)cnc1N` is 52.6%; for `COc1ccc(C(C)=O)cc1CSc1nc(C)cc(C)n1` it is 6.97%.

Regarding `O=C(O)C(Br)CBr` (stereo not given), the inhibition is 20.6%. The figure for `Cc1cc(C)c2c(=O)n(CC(=O)NC3CCCC3)sc2n1` is 6.3%; for `Cc1c(Cl)cccc1NC(=O)Cn1cc(C(F)(F)F)cc(Cl)c1=O` it is 3.98%. The figure for `CCCNC(=O)Cn1sc2nc(C)cc(C)c2c1=O` is 2.63%. On to `Cc1cccc(N2CCN(C(=O)Cn3nc(C)n4cccc4c3=O)CC2C)c1` (stereo not given), for which the inhibition is -17.1%. Then `Cc1c(Cl)cccc1NC(=O)Cn1cccc1`, with 4.11%; and `Cc1cc(C)c2c(=O)n(CC(=O)N3CCC(N4CCCCC4)CC3)sc2n1`, with -11.9%. For `COCCCn1nnnc1SCC(=O)N1c2ccccc2CC1C` (stereo not given), the inhibition amounted to 0.95%. For `CC(=O)Nc1ccc2c(c1)C(=O)N(C1CCCCC1)C2=O`, the inhibition is -7.24%. The figure for `CCOc1ccc(OCCC(=O)OCC(=O)N2CCN(S(=O)(=O)c3ccc(Cl)cc3)CC2)cc1` is 40.6%.

As to `Cc1ccc(NC(=O)C(C)SCc2nc3sc(C)c(C)c3c(=O)[nH]2)nc1` (stereo not given), the inhibition was -7.05%. The figure for `C[C@H](NC(=O)[C@@H]1Cc2ccccc2CN1C(=O)OC(C)(C)C)C(=O)NCC1CCCO1` (stereo not given in full) is 6.8%; for `CC(=O)Nc1nc2ccccc2n1CCN(C)C` it is 14.6%; for `Nc1nc2ccccc2n1CCOc1ccc(Cl)cc1` it is 79%. The figure for `O=C(O)c1ccc(NCc2nc3ccccc3n2CCOc2ccccc2Cl)cc1` is 30.7%; for `Nc1nc2ccccc2n1CCOc1ccc(F)cc1` it is 11%; for `O=C(CCc1nnc(CCCCc2ccccc2)o1)NCCC1CCCCO1` (stereo not given) it is 15.1%.

On to `CCCNC(=O)N1CCN(S(=O)(=O)c2ccc3c(c2)OCCO3)CC1`, for which the inhibition is 1.44%. The figure for `CCCNC(=O)NC(=O)CN1CCCC1c1ccc2c(c1)OCCO2` (stereo not given) is -16.2%. The figure for `CCOC(=O)c1c(CC(C)C)csc1/N=C/C1C(=O)CC(C)(C)CC1=O` is -10.2%; for `OCC1(Cc2ccc(F)cc2)CCCN(CCCC(F)(F)F)C1` (stereo not given) it is -19.8%. For `Cc1ccc(S(=O)(=O)N2[C@@H](c3ccc4c(c3)OCO4)C(C(=O)O)=C[C@H]2C(C)(C)C)cc1`, the inhibition is 41.7%. As for `CC1Cc2ccccc2N1C(=O)COC(=O)c1cc(Br)ccc1O` (stereo not given), the inhibition was 62.7%. Then `O=C(CCC(=O)c1cccs1)c1cccs1`, with 68.8%; and `O=C(CCC(=O)N1CCN(c2ccccn2)CC1)c1cccs1`, with -4.25%; and `Cc1ccc(NC(=O)N2CCCCCC2)c(C)c1`, with -16.7%. With `Cc1cccc(-c2c3c(=O)n(C)c(=O)n(C)c3cn2-c2ccc(O)cc2)c1`, the inhibition is -12.8%. The figure for `CC(C)NC(=O)c1cc(-n2cnnc2)ccc1Cl` is 2.78%; for `CCOC(=O)C1=C(c2ccccc2)NC(=O)NC1c1ccc(OCC#N)c(OC)c1` (stereo not given) it is -4.72%. The figure for `CCOC(=O)C1=C(c2ccccc2)NC(=O)NC1c1ccc(OC)c(OC)c1` (stereo not given) is 2.41%; for `COC(=O)c1ccc(CNC(=O)c2ccc(COc3ccccc3)cc2)cc1` it is 10.8%; for `CCOC(=O)C1=C(c2ccccc2)Nc2ncnn2C1c1ccc(C(=O)O)cc1` (stereo not given) it is 1.92%. Then `Cc1cc(C(=O)Nc2cc(C)on2)on1`, with 6.65%; and `C=C/C(C)=C/CC1C(=C)CCC2C(C)(C(=O)O)CCCC12C` (stereo not given), with 0.01%. As to `C=C[C@]1(C)C=C2CC[C@H]3[C@@](C)(CCC[C@@]3(C)C(=O)O)[C@@H]2CC1`, the inhibition is 43.7%. Then `O=C(O)C1CCN(S(=O)(=O)c2ccc(N3CCOCC3)c([N+](=O)[O-])c2)CC1`, with -8.22%. As for `Cc1ccc(N(C(=O)CNC(=O)c2ccco2)C(C(=O)NCC2CCCO2)c2ccccc2)cc1C` (stereo not given), the inhibition came out at 16%. The figure for `CCNC(=O)C(C)Sc1ccc(Cl)cc1` (stereo not given) is 25.6%; for `COc1ccc(-c2nnn(CC(=O)NC(=O)NC3CCCCC3)n2)cc1OC` it is 2.95%; for `COc1ccc(-c2nnn(CC(=O)N(C3CCCCC3)C(C)C(=O)NC3CCCC3)n2)cc1OC` (stereo not given) it is 34.8%. The figure for `CCCCCn1c(=O)c(C(=O)Nc2cccc(C)n2)c(O)c2ccccc21` is -21.5%.

On to `CCCCCn1c(=O)c(C(=O)Nc2ccccc2C)c(O)c2ccccc21`, for which the inhibition was -22.9%. Turning to `CCOC(=O)Cc1csc(NC(=O)c2c(O)c3c(n(CC(C)C)c2=O)CCCC3)n1`, the inhibition worked out at 44.2%.

As to `CC(C)CCn1c(=O)c(C(=O)Nc2ccccc2S(N)(=O)=O)c(O)c2ccccc21`, the inhibition was determined as 17.2%. Then `Cc1ccc(S(=O)(=O)N(C)C)cc1NC(=O)c1c(-c2c(F)cccc2Cl)noc1C`, with -9.18%; and `CCOc1ccccc1C(=O)Nc1nccs1`, with 5.93%; and `O=C(Nc1nccs1)c1ccc(Cl)cc1[N+](=O)[O-]`, with 0.86%.

Take `CCOc1cccc2cc(C(=O)Nc3cc(C)on3)c(=O)oc12`: the inhibition was determined as 75.1%.

With `O=C(Nc1nccs1)c1cc(Cl)ccc1[N+](=O)[O-]`, the inhibition is 12.9%.

Turning to `Nc1nnc(-c2ccccc2F)s1`, the inhibition came out at 1%.

With `O=C(/C=C/c1ccc(Cl)cc1)Nc1ccccc1N1CCOCC1`, the inhibition is -7.86%. Consider `O=c1[nH]c(=O)n(Cc2ccco2)c(O)c1/C=N/N1CCCCC1`, for which the inhibition came to 1.03%. Then `COCCN=C1NN=C(c2ccc(C)c([N+](=O)[O-])c2)CS1`, with -8.83%. The figure for `N/C(=N\OC(=O)CCC1CCCC1)c1ccncc1` is 60.9%.

Regarding `N/C(=N\OC(=O)CC1CCCCC1)c1cccnc1`, the inhibition was determined as 73%. Then `Cc1ccc(OCCN2CCN(c3nc(NCc4ccco4)c4ccccc4n3)CC2)cc1`, with 62.8%.

For the molecule `OCCN1CCN(c2nc(NCc3ccco3)c3ccccc3n2)CC1`, the inhibition came out at 9.79%. Then `CCS(=O)(=O)c1ncc(Cl)c(C(=O)Nc2ccc(S(=O)(=O)N3CCCC(C)C3)cc2)n1` (stereo not given), with 58.5%. The figure for `CCC1CCCCN1S(=O)(=O)c1ccc(NC(=O)c2nc(S(C)(=O)=O)ncc2Cl)cc1` (stereo not given) is 66.2%; for `CCc1ccc(NC(=O)c2nc(S(=O)(=O)Cc3ccccc3)ncc2Cl)cc1` it is 0.81%. Regarding `Cc1ccc(CS(=O)(=O)c2ncc(Cl)c(C(=O)Nc3ccc(OC(F)F)cc3)n2)cc1`, the inhibition is -1.41%.

In the case of `CN(c1ccccc1)S(=O)(=O)c1ccc(NC(=O)c2nc(S(C)(=O)=O)ncc2Cl)cc1`, the inhibition came out at 56%. Turning to `CCN(c1ccccc1)S(=O)(=O)c1ccc(NC(=O)c2nc(S(C)(=O)=O)ncc2Cl)cc1`, the inhibition was 37.2%. The figure for `Cc1ccc(F)cc1NC(=O)N1CCCN(C(=O)OC(C)(C)C)CC1` is -10.3%; for `O=C(CSc1ncn[nH]1)Nc1c(F)cc(F)cc1Br` it is -11.1%; for `Cc1ccc(NC(=O)CC(C)c2ccccc2)cc1S(=O)(=O)N1CCOCC1` (stereo not given) it is 10.4%.

On to `O=C(O)CNC(=S)N(Cc1ccccc1)Cc1cccnc1`, for which the inhibition was 6.66%. The figure for `O=C(CSc1nncs1)Nc1nccs1` is -27.1%; for `COCCN1CCn2c(nc3cc(NC(=O)Cn4nc(C)c5ccccc5c4=O)ccc32)C1` it is -5.63%. The figure for `COc1ccc(OCCNc2cc(N3CCOCC3)ccc2[N+](=O)[O-])cc1` is 26.3%. Then `COc1ccc(OCCNc2cc(N3CCCCC3)ccc2[N+](=O)[O-])cc1`, with 72.4%.

`Cc1ccsc1C(=O)C1CCCN(Cc2sc(N(C)C)nc2Cl)C1` (stereo not given): the inhibition is -9.22%. The figure for `CC1CC(c2ccccc2)n2nc(NC(=O)c3ccco3)nc2N1` (stereo not given) is 3.85%; for `CC1CCCC(NC(=O)CCCn2ncn3c(cc4occc43)c2=O)C1C` (stereo not given) it is -13.3%; for `CC1Cc2ccccc2N1C(=O)c1ccc(N2CCCCC2)c([N+](=O)[O-])c1` (stereo not given) it is 20.8%. The figure for `Cc1ccc2sc3ccc(NC(=O)c4ccccc4Cl)cc3c(=O)c2c1` is -1.36%; for `Cc1ccc(C(=O)N[C@H](C(=O)NC2CCCCCCC2)C(C)C)cc1` it is -6.5%. The figure for `Cc1ccc(C(=O)N[C@H](C(=O)NC2CCCCC2)C(C)C)cc1` is 15.5%; for `CN(C)c1cc[n+](CC(=O)N2c3ccccc3Sc3ccccc32)cc1` it is 6.94%; for `CC1(c2cc(C(F)(F)F)n3nc(C(=O)O)cc3n2)CC1` it is -1.85%. `Fc1ccc(Oc2cnc3ccccc3n2)cc1`: the inhibition is 75.1%. The figure for `CCC(=O)Nc1nc2ccccc2n1CCN(C)C` is 28.6%; for `CCC(=O)Nc1nc2ccccc2n1CCN(CC)CC` it is 12.6%. Then `CCS(=O)(=O)c1nc2ccccc2n1Cc1ccccc1Cl`, with 17.3%; and `CCn1c(NCc2ccccc2Cl)nc2ccccc21`, with 26.2%. Then `Cc1nc2ccccc2n1Cc1ccc(Cl)cc1`, with 16.2%; and `CCC(=O)Nc1nc2ccccc2n1CCN1CCOCC1`, with 2.63%. Consider `Cc1ccc(CNC(=O)c2nnn(-c3cccc(C)c3)c2N)cc1`, for which the inhibition came out at 27.4%. Consider `O=c1c2ccccc2nnn1COc1ccc(F)cc1Cl`, for which the inhibition was 33%. Then `N#CC(C#N)=C1NC2(CCCCC2)Cc2ccccc21`, with -7.74%.

As to `CN(CC(=O)Nc1cccc(F)c1)C(=O)c1ccc(C2SCCS2)cc1`, the inhibition turned out to be 16%. The figure for `COc1ccc(NC(=O)c2cnc(SCC(=O)NCCc3ccccc3)n(C)c2=O)cc1` is -6.78%. In the case of `COc1ccccc1C(=O)N(CCC1CCCN1C)c1nc2ccccc2s1` (stereo not given), the inhibition amounted to 12.9%. The figure for `CCCCn1c(N)c(N(CCOC)C(=O)c2sc3cc(F)ccc3c2Cl)c(=O)[nH]c1=O` is -5.03%. Then `NS(=O)(=O)c1ccc(NC(=O)COC(=O)COc2ccc3ccccc3c2)cc1`, with 34.3%; and `O=C(CSc1n[nH]c(=O)n1Cc1ccco1)Nc1ccccc1`, with -4.65%. In the case of `CCN1C(=O)C(CC(=O)Nc2ccc(Br)cc2)N(CCCc2ccccc2)C1=S` (stereo not given), the inhibition is 41.5%.

Turning to `O=C(Nc1ccccc1)ON=C1CCCC1`, the inhibition was found to be 69.3%. The figure for `Cc1ccc(NC(=O)O/N=C/c2ccc(F)cc2)cc1` is 4.77%.
